Where “and” joins values, the source holds several entries; their conditions need not be identical. Equal values may be shown once. In all, about 5,500 compounds went through this assay and about 2,000 (36%) were called active. Inconclusive results (about 18%) are left out. Rule as the data show it: active = normalized growth mostly below about 0.91 (no sharp cut-off); inconclusive = no clear call, values can overlap the other calls; inactive = mostly above about 0.92. The list shows a part of the results.
Test: chemical genetic growth profiling, strain panel (AID 1159580);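 also: tested at 20 µM; growth read once vehicle control cultures reached saturation at 30 °C; 1 = growth at the plate median or of vehicle wells; lower values mean less growth of the strain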
Settings: S. cerevisiae deletion strains, growth OD

Measured: normalized growth

CC(=O)OCC[N+](C)(C)C
inactive: locus YAL013W, strain DEP1, stronger effect = lower value 1.01 | locus YAL021C, strain ccr4, stronger effect = lower value 1.03 | locus YAL030W, strain snc1, stronger effect = lower value 1.02 | locus YBL061C, strain skt5, stronger effect = lower value 1.03 | locus YBR009C, strain hhf1, stronger effect = lower value 1.08 | locus YBR021W, strain FUR4, stronger effect = lower value 1.06 | locus YBR023C, strain chs3, stronger effect = lower value 1.05 | locus YBR171W, strain sec66, stronger effect = lower value 0.999 | locus YBR229C, strain ROT2, stronger effect = lower value 1.01 | locus YBR231C, strain swc5, stronger effect = lower value 1.03 | locus YBR279W, strain paf1, stronger effect = lower value 1.04 | locus YCL011C, strain gbp2, stronger effect = lower value 1.07 | locus YCL016C, strain dcc1, stronger effect = lower value 1.05 | locus YCL029C, strain bik1, stronger effect = lower value 1.04 | locus YCL069W, strain vba3, stronger effect = lower value 1.03 | locus YCR088W, strain abp1, stronger effect = lower value 1.02 | locus YDL005C, strain med2, stronger effect = lower value 1 | locus YDL035C, strain GPR1, stronger effect = lower value 0.961 | locus YDL040C, strain nat1, stronger effect = lower value 1.02 | locus YDL074C, strain BRE1, stronger effect = lower value 0.965 | locus YDL101C, strain DUN1, stronger effect = lower value 0.985 | locus YDL134C, strain PPH21, stronger effect = lower value 0.986 | locus YDL185W, strain tfp1, stronger effect = lower value 0.969 | locus YDL192W, strain arf1, stronger effect = lower value 1.02 | locus YDR001C, strain nth1, stronger effect = lower value 1.01 | locus YDR069C, strain doa4, stronger effect = lower value 1 | locus YDR101C, strain arx1, stronger effect = lower value 1.07 | locus YDR162C, strain NBP2, stronger effect = lower value 0.948 | locus YDR297W, strain sur2, stronger effect = lower value 1.02 | locus YDR318W, strain mcm21, stronger effect = lower value 1.01 | locus YDR334W, strain swr1, stronger effect = lower value 1.03 | locus YDR335W, strain msn5, stronger effect = lower value 1 | locus YDR388W, stronger effect = lower value 1.02 | locus YDR392W, strain spt3, stronger effect = lower value 1.13 | locus YDR502C, strain sam2, stronger effect = lower value 1.01 | locus YEL003W, strain gim4, stronger effect = lower value 1.01 | locus YEL037C, strain rad23, stronger effect = lower value 1.03 | locus YEL061C, strain CIN8 (second series), stronger effect = lower value 1.03 | locus YEL061C, strain CIN8, stronger effect = lower value 0.993 | locus YER015W, strain faa2, stronger effect = lower value 1.07 | locus YER016W, strain bim1, stronger effect = lower value 1.02 | locus YER110C, stronger effect = lower value 1.01 | locus YER111C, strain swi4, stronger effect = lower value 1.02 | locus YER155C, strain BEM2 (second series), stronger effect = lower value 1.11 | locus YER155C, strain BEM2, stronger effect = lower value 1.02 | locus YER167W, strain BCK2, stronger effect = lower value 1.01 | locus YFR010W, strain ubp6, stronger effect = lower value 1.01 | locus YGL078C, strain dbp3, stronger effect = lower value 1.03 | locus YGL086W, strain mad1, stronger effect = lower value 1.01 | locus YGL167C, strain pmr1, stronger effect = lower value 1.01 | locus YGL173C, strain kem1, stronger effect = lower value 1.02 | locus YGL227W, strain vid30, stronger effect = lower value 1.02 | locus YGL240W, strain doc1, stronger effect = lower value 1.11 | locus YGL248W, strain PDE1, stronger effect = lower value 0.99 | locus YGL253W, strain hxk2, stronger effect = lower value 1.03 | locus YGR135W, strain pre9, stronger effect = lower value 0.996 | locus YGR252W, strain gcn5, stronger effect = lower value 0.943 | locus YHR013C, strain ard1, stronger effect = lower value 1.11 | locus YHR027C, strain rpn1, stronger effect = lower value 1.02 | locus YHR030C, strain SLT2, stronger effect = lower value 1.01 and 1.08 | locus YHR079C, strain IRE1 (second series), stronger effect = lower value 1.02 | locus YHR079C, strain IRE1, stronger effect = lower value 1.1 | locus YHR094C, strain hxt1, stronger effect = lower value 1.02 | locus YHR129C, strain ARP1, stronger effect = lower value 1.01 | locus YHR142W, strain chs7, stronger effect = lower value 1.1 | locus YHR200W, strain rpn10, stronger effect = lower value 1.02 | locus YIL066C, strain RNR3, stronger effect = lower value 0.988 | locus YIL073C, strain SPO22, stronger effect = lower value 0.973 | locus YIL125W, strain kgd1, stronger effect = lower value 1.03 | locus YIR030C, strain dcg1, stronger effect = lower value 1.06 | locus YJL092W, strain hpr5, stronger effect = lower value 1.02 | locus YJL095W, strain BCK1 (second series), stronger effect = lower value 1.02 | locus YJL095W, strain BCK1, stronger effect = lower value 0.928 and 1.07 | locus YJL115W, strain asf1, stronger effect = lower value 1.03 | locus YJL129C, strain trk1, stronger effect = lower value 1.09 | locus YJL134W, strain LCB3, stronger effect = lower value 1.02 | locus YJL154C, strain vps35, stronger effect = lower value 1.03 | locus YJL164C, strain tpk1, stronger effect = lower value 1.05 | locus YJL166W, strain qcr8, stronger effect = lower value 1.04 | locus YJL168C, strain set2, stronger effect = lower value 1.03 | locus YJL187C, strain SWE1 (second series), stronger effect = lower value 0.951 | locus YJL187C, strain SWE1, stronger effect = lower value 1.02 | locus YJR043C, strain POL32, stronger effect = lower value 0.994 | locus YJR066W, strain TOR1, stronger effect = lower value 1.03 | locus YJR075W, strain HOC1, stronger effect = lower value 0.978 | locus YKL009W, strain mrt4, stronger effect = lower value 0.945 | locus YKL068W, stronger effect = lower value 1.01 | locus YKL085W, strain MDH1 (second series), stronger effect = lower value 1.01 | locus YKL085W, strain MDH1, stronger effect = lower value 1.01 | locus YKL160W, strain elf1, stronger effect = lower value 1.03 | locus YKR001C, strain vps1, stronger effect = lower value 0.975 | locus YKR026C, strain gcn3, stronger effect = lower value 1.03 | locus YKR091W, strain srl3, stronger effect = lower value 1.02 | locus YLL001W, strain dnm1, stronger effect = lower value 1.02 | locus YLL026W, stronger effect = lower value 1.03 | locus YLL041C, strain sdh2, stronger effect = lower value 1.02 | locus YLR027C, strain aat2, stronger effect = lower value 1.02 | locus YLR039C, strain RIC1, stronger effect = lower value 0.756 | locus YLR058C, strain SHM2, stronger effect = lower value 0.972 | locus YLR102C, strain apc9, stronger effect = lower value 1.01 | locus YLR113W, strain HOG1, stronger effect = lower value 1.14 | locus YLR258W, strain gsy2, stronger effect = lower value 1.04 | locus YLR262C, strain YPT6, stronger effect = lower value 0.801 | locus YLR268W, strain sec22, stronger effect = lower value 0.967 | locus YLR320W, strain mms22, stronger effect = lower value 1.1 | locus YLR330W, strain CHS5, stronger effect = lower value 0.998 | locus YLR342W, strain FKS1 (second series), stronger effect = lower value 0.986 | locus YLR342W, strain FKS1, stronger effect = lower value 1.01 | locus YLR357W, strain rsc2, stronger effect = lower value 1.12 | locus YLR370C, strain arc18, stronger effect = lower value 1.03 | locus YLR371W, strain rom2, stronger effect = lower value 1.08 | locus YLR384C, strain iki3, stronger effect = lower value 1.02 | locus YLR418C, strain cdc73, stronger effect = lower value 0.99 | locus YML016C, strain PPZ1, stronger effect = lower value 0.993 | locus YML032C, strain rad52, stronger effect = lower value 0.918 | locus YML120C, strain ndi1, stronger effect = lower value 1.04 | locus YML124C, strain tub3, stronger effect = lower value 1 | locus YMR058W, strain fet3, stronger effect = lower value 1.05 | locus YMR078C, strain ctf18, stronger effect = lower value 1.02 | locus YMR125W, strain sto1, stronger effect = lower value 1.05 | locus YMR129W, stronger effect = lower value 1.02 | locus YMR205C, strain PFK2, stronger effect = lower value 1.08 | locus YMR223W, strain ubp8, stronger effect = lower value 0.978 | locus YMR231W, strain pep5, stronger effect = lower value 0.993 | locus YMR307W, strain GAS1, stronger effect = lower value 1.07 | locus YNL067W, strain RPL9B, stronger effect = lower value 0.961 | locus YNL071W, strain lat1, stronger effect = lower value 1.04 | locus YNL183C, strain NPR1, stronger effect = lower value 1.04 | locus YNL209W, strain ssb2, stronger effect = lower value 1.02 | locus YNL233W, strain BNI4, stronger effect = lower value 0.973 | locus YNL250W, strain rad50, stronger effect = lower value 1.02 | locus YNL271C, strain bni1, stronger effect = lower value 1.01 | locus YNL298W, strain CLA4, stronger effect = lower value 1.01 | locus YNL307C, strain MCK1, stronger effect = lower value 1.03 | locus YNL322C, strain KRE1 (second series), stronger effect = lower value 1.07 | locus YNL322C, strain KRE1, stronger effect = lower value 1.02 | locus YNR049C, strain mso1, stronger effect = lower value 1.01 | locus YNR052C, strain pop2, stronger effect = lower value 1.02 | locus YOL012C, strain htz1 1.26 | locus YOL147C, strain pex11, stronger effect = lower value 1.03 | locus YOR001W, strain rrp6, stronger effect = lower value 0.99 | locus YOR061W, strain CKA2, stronger effect = lower value 0.994 | locus YOR069W, strain VPS5, stronger effect = lower value 1.01 | locus YOR070C, strain gyp1, stronger effect = lower value 1.02 | locus YOR080W, strain dia2, stronger effect = lower value 1.02 | locus YOR083W, strain WHI5, stronger effect = lower value 1.05 | locus YOR106W, strain vam3, stronger effect = lower value 1.08 | locus YOR136W, strain idh2, stronger effect = lower value 1.02 | locus YOR184W, strain ser1, stronger effect = lower value 0.988 | locus YOR231W, strain MKK1, stronger effect = lower value 1.08 | locus YOR265W, strain rbl2, stronger effect = lower value 1.02 | locus YOR290C, strain snf2, stronger effect = lower value 1.06 | locus YOR316C, strain cot1, stronger effect = lower value 1.01 | locus YPL051W, strain arl3, stronger effect = lower value 1.05 | locus YPL055C, strain LGE1, stronger effect = lower value 0.982 | locus YPL078C, strain atp4, stronger effect = lower value 1.04 | locus YPL106C, strain sse1, stronger effect = lower value 1.02 | locus YPL240C, strain hsp82, stronger effect = lower value 1.01 | locus YPL241C, strain CIN2, stronger effect = lower value 1 | locus YPR119W, strain clb2, stronger effect = lower value 1.01 | locus YPR163C, strain tif3, stronger effect = lower value 1.01 | locus YPR167C, strain met16, stronger effect = lower value 1.03 | strain wtn01, stronger effect = lower value 0.996
active: locus YAL026C, strain drs2, stronger effect = lower value 1.1 [resistant] | locus YDR137W, strain rgp1, stronger effect = lower value 1.55 [resistant] | locus YDR159W, strain sac3, stronger effect = lower value 1.15 [resistant] | locus YDR195W, strain ref2 1.21 [resistant] | locus YLR221C, strain rsa3, stronger effect = lower value 1.1 [resistant] | locus YLR262C, strain YPT6 (second series), stronger effect = lower value 1.27 [resistant] | locus YNL248C, strain rpa49, stronger effect = lower value 1.12 [resistant] | locus YOR144C, strain elg1, stronger effect = lower value 1.09 [resistant] | locus YOR270C, strain vph1, stronger effect = lower value 0.749 | locus YPL256C, strain CLN2, stronger effect = lower value 1.24 [resistant] | locus YPR141C, strain kar3, stronger effect = lower value 1.09 [resistant]
